Bioassay records as filed in PubChem.
Rab9 promoter act = qHTS Assay for Rab9 Promoter Activators | Huh7 Rab9 promoter-luciferase reporter, luminescence, 24 h | Potency, µM (top dose mostly 9.22 µM), for inactives: at the highest dose activation, negative = inhibition, actives largely listed as activators | hit rate 2.8% among 320,000 | AID 485297, 2010; also: % of control where 0% means no effect; nearly all actives have a fitted effect of over 60% in size
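Huh7 reporter line, Rab9 promoter upstream of luciferase. Compound exposure 24 h at 37 °C in reduced-serum medium with 10% FBS. Read-out: luminescence.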
FLuc modulator = qHTS profiling assay for firefly luciferase inhibitor/activator using purifed enzyme and Km concentrations of substrates (counterscreen for miR-21 project) | Luciferin 4-monooxygenase (Photinus pyralis), P08659 | purified FLuc, Km substrates, luminescence inhibition | Potency, µM (series often up to 57.5 µM), for the others: top-dose activity change, negative = inhibition, most hits filed as inhibitors | hit rate 6.9% among 360,000;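 also: plate controls were vehicle for no effect and reference inhibitor for full effect; nearly all actives have a fitted effect of over 55% in size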
Target sequence (P08659 whole entry, looked up): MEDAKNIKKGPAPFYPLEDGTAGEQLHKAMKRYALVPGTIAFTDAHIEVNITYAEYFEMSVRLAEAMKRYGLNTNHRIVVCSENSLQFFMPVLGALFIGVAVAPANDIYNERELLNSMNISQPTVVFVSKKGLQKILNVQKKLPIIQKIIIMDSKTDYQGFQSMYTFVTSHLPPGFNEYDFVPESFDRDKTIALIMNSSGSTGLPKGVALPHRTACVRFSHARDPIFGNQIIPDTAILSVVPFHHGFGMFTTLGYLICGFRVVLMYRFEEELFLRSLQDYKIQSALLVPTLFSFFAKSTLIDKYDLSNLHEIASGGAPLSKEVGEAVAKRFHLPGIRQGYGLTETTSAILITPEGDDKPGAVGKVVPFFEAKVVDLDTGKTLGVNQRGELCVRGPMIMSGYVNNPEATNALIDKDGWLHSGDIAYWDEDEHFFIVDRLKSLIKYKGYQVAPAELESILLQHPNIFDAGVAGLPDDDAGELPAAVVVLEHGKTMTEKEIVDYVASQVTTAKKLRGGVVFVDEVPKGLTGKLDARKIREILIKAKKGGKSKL
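Biochemical qHTS of compounds, final roughly 60 µM downward over six points, against 10 nM purified firefly luciferase using Km concentrations of substrates (10 uM D-luciferin, 10 uM ATP) in Tris acetate pH 7.5 buffer; luminescence output.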
NPC1 promoter act = qHTS Assay for NPC1 Promoter Activators. Huh7 NPC1 promoter luciferase reporter, 24 h. Potency, µM (top dose mostly 9.22 µM), without a hit: top-dose activation, hits mostly activators. hit rate 2.4% among 320,000. AID 485313, 2010; also: % of control where 0% means no effect; nearly all actives have a fitted effect of over 60% in size
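Luminescence from an NPC1 promoter-driven luciferase reporter in stably transfected Huh7 cells was measured after 24 h compound treatment at 37 °C, followed by 10 min ambient incubation with luciferase detection reagent.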
ELG1 genotoxic = qHTS screen for small molecules that induce genotoxicity in human embryonic kidney (HEK293T) cells expressing luciferase-tagged ELG1 | HEK293T ELG1-luciferase reporter, luminescence, 16 h | Potency, µM (highest dose often 46 µM), for inactives: at the highest dose activity change, positive = activation, usual class: activators | hit rate 1.3% among 330,000 | AID 504466, 2011; also: % of control where 0% means no effect; nearly all actives have a fitted effect of over 60% in size
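After overnight (16 hr) compound treatment at 37 °C, ELG1-luciferase HEK293T cells were lysed with ONE-Glo; luminescence quantified 30 min later at room temperature.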
Luc counter = Counterscreen for Luciferase (Kinase-Glo TM) Inhibition | Luciferin 4-monooxygenase (Photuris pensylvanica), Q27757 | Kinase-Glo luciferase, ATP luminescence, 8 min | Potency, µM (doses to about 38.3 µM), for the others: at the top dose activity change, negative = inhibition, most hits filed as inhibitors | hit rate 0.28% among 200,000 | AID 1379, 2008; also: % is scaled to controls: 0 for no effect and ±100 for the full control effect; nearly all actives have a fitted effect of over 60% in size
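Compounds were added to a substrate mix at pH 7.2 (50 mM imidazole, 10 uM ATP, within the enzyme's linear range), followed by Kinase-Glo detection reagent; luminescence was measured after 8 minutes at ambient temperature.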
SMN2 splice enh = qHTS Assay for Enhancers of SMN2 Splice Variant Expression; Potency, µM (doses to about 46.1 µM), for the others: at the highest dose activity change, positive = activation, most hits filed as activators; hit rate 2.8% among 210,000; AID 1458, 2008; HEK293 SMN2-luciferase splicing reporter, luminescence, 30-36 h; also: % of control where 0% means no effect; nearly all actives have a fitted effect of over 55% in size
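HEK293 cells carry an SMN2 minigene-luciferase reporter in which exon 7 inclusion puts luciferase in frame. Cells were seeded at 2000 cells/well, attached for 10-12 hours, then exposed to compounds for 30-36 hours at 37C before ONE-Glo luminescence.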
* = called active by the depositor; ? = inconclusive; nt = no result shown; [ ] = remark or other dose. Only some compounds are listed: those with a hit (about 7.3% of all), similar ones and a draw of the others. Calls follow the shape of the dose curve; as a rule, active = well fitted curve in the direction sought with a large enough effect; inconclusive = small, poorly fitted or top-dose-only effect, or another doubt; inactive = no such curve, though single readings can be large; an effect the other way counts as inactive or inconclusive. Potency is read from the fitted curve at half-maximal effect.

SMILES	Rab9 promoter act	FLuc modulator	NPC1 promoter act	ELG1 genotoxic	Luc counter	SMN2 splice enh
COc1ccc2c(c1)sc1ncc(C(=O)NCc3cccc(Cl)c3)c(=O)n12	nt	-2.3%	nt	nt	nt	-0.4%
Cc1cc(C(=O)NCc2cccs2)no1	2.3%	2.7%	0.5%	6.5%	-0.6%	-1.7%
N#Cc1ccc2c(c1)C[C@]1(CCCCN3C(=O)c4ccccc4C3=O)Oc3c(c(=O)oc4ccccc34)C2O1	-0.1%[1.84 µM]	2.1%[11.5 µM]	-7.1%[1.84 µM]	nt	nt	nt
Cc1cc2ncc(C(=O)Nc3ccsc3C(=O)O)c(C)n2n1	?	12µM*	?	?	2.3%	-1.6%
COc1ccc2nc(NC(=O)c3ccc([N+](=O)[O-])o3)sc2c1	2.82µM*	2.13µM*	?	20.9%	nt	nt
COc1ccc(OC)c(-c2cc(C(=O)Nc3cnn(Cc4ccc(Cl)cc4Cl)c3)no2)c1	nt	2.3%	nt	nt	nt	-2.7%
Cc1ccc(-c2nnc(Nc3ccc(Br)cc3)c3ccccc23)cc1S(=O)(=O)N1CCCCC1	nt	1.0%	nt	nt	nt	4.2%
O=C(Nc1ccc(-c2nc3ccc(NC(=O)c4cccs4)cc3[nH]2)cc1)c1cccs1	-13.4%	-11.5%	-4.7%	12.6µM*	-7.2%	10µM*
Cc1ccc(C)c(NS(=O)(=O)c2cc(C(=O)O)ccc2Cl)c1	nt	nt	nt	nt	-0.8%	nt
O=C(c1csc(Nc2cccc3ccccc23)n1)N1CCCC1	0.1%	-10.8%	0.8%	-4.6%	nt	nt
CCN(CC)c1ccc(/C=N/NC(=O)c2ccoc2C)c(O)c1	-7.3%	2.69µM*	?	16.4µM*	nt	nt
COCC(=O)C(C(=O)OC)[C@H](CCc1ccccc1)NC(=O)OC (some centres undefined)	nt	nt	nt	nt	-1.5%	0.9%
Cc1ccc(-n2c(C)c(C)c3c(NCCCO)ncnc32)cc1	2.51µM*	19µM*	2.82µM*	?	nt	nt
CN(C)c1ncnc2sc(-c3ccccc3)cc12	6.7%	15.1µM*	3.4%	15.1%	nt	nt
O=C(/C=C/Nc1ccc(Oc2ccccc2Cl)cc1)c1ccco1	2.24µM*	3.38µM*	3.55µM*	?	-4.4%	15.8µM*
CCCCn1c(=O)c2oc3ccccc3c2n(CC(=O)Nc2cccc(Cl)c2C)c1=O	nt	-4.8%	nt	nt	nt	nt
Cc1ccccc1CNC(=O)C1CCN(c2nnc(-n3c(C)ccc3C)s2)CC1	nt	-8.0%	nt	nt	nt	-3.7%
CCOCC(=O)Nc1c(C(=O)Nc2ccc3c(c2)OCCO3)oc2ccccc12	0.708µM*	-15.4%	1.41µM*	?	-3.6%	2.82µM*
O=C(NC(=S)Nc1ccc(Br)cc1)C1CCC1	17.0%	19µM*	22.8%	?	nt	nt
COc1ccc(-n2c(O)c(C=Nc3ccccc3)c3ccccc3c2=O)cc1	-9.4%	0.4%	-1.8%	?	-0.5%	-2.8%
COc1ccc(NC(=O)CN2C(=O)NC(c3ccccc3)(c3ccccc3)C2=O)cc1	-2.4%	21.3µM*	-2.7%	-2.6%	nt	nt
CN1CCCC1CCNc1ccc2c(=O)c3ccccc3oc2c1 (centres undefined)	?	10.7µM*	?	?	nt	nt
CC(=O)N[C@H](Cc1c[nH]c2ccccc12)C(N)=O	nt	nt	nt	nt	-7.8%	-7.8%
Cc1ccc(OCC(=O)Nc2sc3c(c2C(N)=O)CCCC3)c(C(C)(C)C)c1	nt	-7.1%	nt	nt	nt	-0.7%
COc1ccc(-c2nc3scc(CCNS(=O)(=O)c4c(C)noc4C)n3n2)cc1OC	nt	-11.9%	nt	nt	nt	nt
SMILES	Rab9 promoter act	FLuc modulator	NPC1 promoter act	ELG1 genotoxic	Luc counter	SMN2 splice enh
Cc1ccsc1/C=N\NC(=O)c1ccc2c(c1)OCO2	1.41µM*	3.79µM*	1.41µM*	?	-17.7%	?
Cc1nn(-c2nc(-c3ccc(F)cc3)cc(C(F)(F)F)n2)c(C)c1Br	nt	2.9%	nt	nt	nt	-18.7%
O=C(O)CCSc1ncnc2sc(-c3ccccc3)cc12	-26.8%	21.3µM*	-23.4%	-7.0%	nt	nt
CN1CCS/C1=C/C=C1\SC(=S)N(CC(=O)O)C1=O	-2.1%	15.1µM*	0.4%	-0.6%	-9.5%	nt
COc1cc(C)ccc1OCc1cc(C(=O)N2CCCCCC2)no1	22.0%	?	17.7%	1.6%	nt	nt
COc1ccccc1C(=O)Nc1ccc2c(c1)OCCO2	1.78µM*	7.57µM*	3.16µM*	?	-23.8%	12.6µM*
CC(=C/c1ccccc1)/C=N/NC(=O)c1ccccn1	0.447µM*	0.601µM*	0.447µM*	?	nt	nt
Cc1ccccc1C(=O)Nc1ccc2c(c1)C(=O)NC2=O	0.2%	-1.6%	-0.2%	3.6%	nt	nt
COc1c(Cl)cc(C(=O)Nc2cccc(-c3nc4ccccc4[nH]3)c2)cc1Cl	nt	?	nt	nt	nt	-10.0%
CCOc1ccccc1C1N=C(c2ccc(OC)cc2)CC(c2ccccc2O)N1 (centres undefined)	?	19µM*	?	?	-0.4%	nt
Cc1ccc(NC(=O)C2CCN(c3nc(-c4ccc(C(C)C)cc4)no3)CC2)c(Cl)c1	nt	21.3µM*	nt	nt	nt	nt
Cc1ccc(C=Nc2ccccc2C(N)=O)o1	3.55µM*	26.9µM*	?	?	?	11.2µM*
COc1ccccc1OCc1nnc(-c2ccccc2)o1	nt	?	nt	nt	nt	25.5%
COc1ccc(-n2nc(C(=O)Nc3ccc(C)cn3)c3c4ccccc4n(C)c3c2=O)cc1	nt	-1.5%	nt	nt	nt	-3.1%
CC(=O)c1cccc(N=Cc2c(O)ccc3ccccc23)c1	3.7%	?	-1.5%	0.2%	nt	nt
COc1cc(OC)cc(C(=O)Nc2ccc(-n3cnnn3)c(C)c2)c1	?	15.1µM*	?	?	14.1µM*	23.1%
COc1ccc(NC(=O)C(=O)c2cn(CC(=O)N3CCCC3)c3ccccc23)cc1OC	4.2%	?	-11.2%	-12.1%	nt	nt
CCOc1ccc(-c2cc(CCCC(=O)NCCc3ccc(SC)cc3)no2)cc1	nt	12µM*	nt	nt	nt	11.8%
N/C(=N\OC(=O)CCC1CCCC1)c1ccc(Cl)cc1	2.6%	21.3µM*	13.0%	?	nt	nt
O=C(Nc1ccc2c(c1)CCC2)Nc1ccc(F)cc1F	0.794µM*	?	1.26µM*	?	nt	nt
O=c1c2ccccc2nnn1COc1cccc2ccccc12	3.98µM*	16.9µM*	?	13.5%	-0.1%	17.9%
CCC(=O)Nc1nnc(S(=O)(=O)N(C)Cc2ccccc2)s1	nt	-15.2%	nt	nt	nt	nt
Cc1cc(NCCOCCO)n2ncc(-c3ccc(Cl)cc3)c2n1	0.891µM*	1.35µM*	1.26µM*	?	-2.2%	10µM*
Cc1ccsc1/C=C1\SC(=S)N(CC2CCCO2)C1=O (centres undefined)	?	10.7µM*	12.7%	?	1.4%	17.9%
Cc1ccc(/C=N/n2c(-c3ccncc3)n[nH]c2=S)cc1	-4.1%	4.8%	-4.8%	-3.4%	-1.3%	-29.9%
